A selection: hits, their analogues and other compounds. The true share with any hit is near 3.5%.
GPR151 activ = activates the human receptor GPR151; PathHunter beta-arrestin GPR151 cells, luminescence; Q8TDV0; AID 1508602; activation, % at 11.2 µM; 650,000 tested, 1% active; in the data active = activation above about 4.9%;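 note: 0% = median of compound wells and 100% = cells with positive control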
Target sequence (Q8TDV0 whole entry, looked up): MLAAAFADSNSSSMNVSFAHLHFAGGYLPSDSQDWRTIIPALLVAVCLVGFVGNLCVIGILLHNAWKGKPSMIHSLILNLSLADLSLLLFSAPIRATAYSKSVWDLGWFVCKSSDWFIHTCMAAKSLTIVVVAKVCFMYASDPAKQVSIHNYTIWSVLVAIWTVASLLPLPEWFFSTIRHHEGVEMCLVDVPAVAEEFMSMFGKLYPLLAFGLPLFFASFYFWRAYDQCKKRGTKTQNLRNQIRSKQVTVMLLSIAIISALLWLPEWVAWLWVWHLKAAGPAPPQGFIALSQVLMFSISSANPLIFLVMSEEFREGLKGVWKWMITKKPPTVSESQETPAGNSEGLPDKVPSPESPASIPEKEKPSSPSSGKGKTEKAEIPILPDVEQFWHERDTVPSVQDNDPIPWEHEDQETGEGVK
MITF primary = blocks human microphthalmia-associated transcription factor; O75030; AlphaScreen MITF homodimerization, bead proximity signal; inhibition, % at 2.6 µM; 650,000 tested, 0.91% active; AID 1259374; in the data active = inhibition above about 50%;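 note: 0% = vehicle wells with protein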
TEAD-YAP block = TEAD-YAP interaction inhibition; HEK-TIYL cells, TEAD-Gal4/YAP UAS-luciferase luminescence; inhibition, % at 9.12 µM; 640,000 tested, 1.4% active; AID 1259422; in the data active = inhibition above about 32%;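 note: 0% = median of test compound wells and 100% = reference inhibitor wells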
FBW7 activator = human FBW7 E3 ligase activation, primary screen; Q969H0; AlphaScreen FBW7–phospho-cyclin E peptide binding, activator screen; normalized activity (activation), % at 26.1 µM; 650,000 tested, 0.13% active; AID 1259310; in the data active = normalized activity above about 1.9%;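 note: purified mutant Fbw7 with reduced substrate affinity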
An asterisk follows results filed as active.

SMILES	GPR151 activ	MITF primary	TEAD-YAP block	FBW7 activator
O=C(O)CCC(=O)N(Cc1cccnc1)Cc1cccc(F)c1	0	8	49*	0
O=C(Nc1nc2c(ccc3ccccc32)s1)c1cc(-c2ccccc2)nc2ccccc12	2	-1	-22	0
COc1ccc(-n2ncc3c(Nc4cccc5c4CCCC5)ncnc32)cc1	1	-4	47*	0
O=[N+]([O-])c1ccc(-c2nsc3c(N4CCCC4)ncnc23)cc1	1	18	-25	0
Cc1nn2c(=O)/c(=C\c3ccccn3)sc2nc1=O	1	70*	-2	0
COc1cccc(NC(=O)C(=O)NCc2cccnc2)c1	0	3	-49	0
CC(=O)N1CCN(c2ccc(NC(=O)c3ccccc3)cc2)CC1	-1	38	-49	0
Cc1cc2nn(-c3ccc(Cl)cc3)nc2cc1NC(=O)c1ccc([N+](=O)[O-])cc1	0	17	-11	0
Cc1cc(C(=O)NCC2Cc3cc(-c4cncnc4)ccc3O2)no1 (stereo unspecified)	1	-24	-1	0
CCn1ncc(C2=NOC(C(=O)NCc3ccco3)C2)c1C (stereo unspecified)	0	-20	45*	0
CC(C)n1cnc2c(NCc3nc4ccccc4[nH]3)nc(-c3ccc(C(=O)N4CCN(C)CC4)cc3)nc21	-1	7	65*	0
O=C(Oc1cccc2ccccc12)N1CCN2C(=O)[C@@H]3CSCN3C(=O)[C@H]2C1	0	-16	35*	0
Cc1ccc(C)c(Nc2cc(C)nc(-c3ccccc3O)n2)c1	0	-10	41*	0
O=S(=O)(NCc1cccnc1)c1cccc(Cl)c1Cl	4	6	-12	0
CCc1ccc(CN2CCN(S(=O)(=O)c3ccccc3[N+](=O)[O-])CC2)cc1	0	28	-4	0
CC(=O)Nc1ccc(Nc2nc(Nc3ccc4ncccc4c3)nc3c2ncn3-c2ccccc2)cc1	1	1	40*	0
CCOC(=O)C1=C(C)N=c2s/c(=C\c3ccc(OCc4ccccc4Cl)cc3)c(=O)n2C1c1ccc(OC)cc1 (stereo unspecified)	-1	3	-7	0
CCOc1ccc(-c2cnc[nH]2)cc1[N+](=O)[O-]	0	-3	-6	0
CCOC(=O)CSc1nc2sc(C(=O)OCC)c(C)c2c(=O)n1CC1CCCO1 (stereo unspecified)	0	13	-2	1
COc1cccc(C2=CC(c3cccc(F)c3)n3nnnc3N2)c1 (stereo unspecified)	-1	-3	50*	0
Cc1cccc(CSc2nnc(CNC(=O)c3ccccc3)o2)c1	1	6	8	0
Cc1cc2[nH]c(=S)n(Cc3ccccc3Cl)c2cc1C	2	0	50*	0
Oc1ccc(Nc2nccn3c(-c4ccccc4F)cnc23)cc1	-2	10	83*	1
CC(=O)C1=C(c2ccc(C(C)(C)C)cc2)N(C(C)=O)n2c(C)nnc2S1	-1	1	39*	0
COc1ccc(Nc2cc(C)c3c(O)cccc3n2)cc1	-1	12	38*	0
SMILES	GPR151 activ	MITF primary	TEAD-YAP block	FBW7 activator
CCOC(=O)CSc1nnc(-c2cccc(C)c2)n1-c1ccccc1	0	10	-13	0
Cc1cccc(-n2ncc3c(Nc4cc(C)ccc4C)ncnc32)c1	-2	-5	45*	0
O=C(NC1CCCCC1)c1ccc([N+](=O)[O-])cc1Cl	1	-2	40*	1
Nc1nnc(SCc2ccc(Br)cc2)s1	-1	14	-4	0
Cc1cccc(-c2cnc(C)nc2C2CCCN(C(=O)[C@@H]3CCC(=O)N3)C2)c1 (stereo partly specified)	3	2	-5	0
Cc1ccc(Cn2cccc(NC(=O)Nc3ccc(C#N)cc3)c2=O)cc1	1	-6	14	0
COc1cc(C(=O)N2CCN(Cc3ccc(C)cc3)CC2)cc(OC)c1OC	0	48	7	0
O=C(CCc1ccccc1)Nc1ncc(Cc2ccccc2)s1	-1	8	49*	0
CC(=O)N1CCN(CC(=O)NC(c2ccccc2)c2ccccc2)CC1	0	-4	0	6.2*
COc1ccc(N=C2NC(=O)/C(=C\c3cc(OC)ccc3OC)S2)cc1	3	-17	19	0
COc1ccccc1C(=O)Nc1ccc2nc(SCC(=O)NCCOc3ccccc3)sc2c1	1	-2	53*	0
Nc1ncc(-c2cccc(OC(F)(F)F)c2)nc1NCCCN1CCOCC1	3	12	9	0
Fc1ccc(CSc2nn3cnnc3s2)cc1	-1	8	58*	1

Compound activity from PubChem BioAssay.
